From PubChem BioAssay AID652015 (National Center for Advancing Translational Sciences (NCATS), 2013)
Inconclusive results are not listed. A number with no mark means an inactive call. Calls of active or inactive are those of the source. Calls come from the whole dose curve; as a rule, active = well fitted inhibition curve with a large enough effect; inconclusive = small, poorly fitted or top-dose-only effect; inactive = no such curve, though single readings can be large or run the other way.

What follows are molecules tested against Coelenterazine h 2-monooxygenase (Renilla reniformis) (UniProt P27652) (assay: qHTS Assay for Inhibitors of Sea Pansy Luciferase from the GSK Published Protein Kinase Inhibitor Set). Conditions: purified Renilla luciferase, luminescence; series mostly up to 57.5 µM; activity change, negative = inhibition: at the top concentration.
Summary of the method: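 qHTS (roughly 60 uM down to 300 pM) against 1 nM Renilla luciferase, substrate coelenterazine h 5 uM, Tris acetate pH 7.5 buffer with NaCl, Tween-20 and BSA. Luminescence measured after an average 2 min incubation.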
Potency is the fitted concentration of half-maximal effect.

Sequence of Coelenterazine h 2-monooxygenase (Renilla reniformis) (P27652 whole entry, looked up): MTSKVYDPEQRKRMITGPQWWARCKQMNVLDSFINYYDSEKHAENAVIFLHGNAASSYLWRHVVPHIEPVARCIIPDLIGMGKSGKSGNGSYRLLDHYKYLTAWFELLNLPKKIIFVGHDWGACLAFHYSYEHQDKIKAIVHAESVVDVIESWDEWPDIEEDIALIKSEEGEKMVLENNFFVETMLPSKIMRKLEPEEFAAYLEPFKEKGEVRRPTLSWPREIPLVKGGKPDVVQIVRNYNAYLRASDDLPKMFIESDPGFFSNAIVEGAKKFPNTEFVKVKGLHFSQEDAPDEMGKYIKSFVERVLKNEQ

SMILES | activity change, negative = inhibition [%] | Potency
Oc1[nH]c2ccccc2c1C=Nc1ccc(-n2cncn2)cc1 | 25.2 | 
CS(=O)(=O)CCN(CC#N)Cc1ccc(-c2ccc3ncnc(Nc4ccc(OCc5cccc(F)c5)c(Cl)c4)c3c2)o1 | 54.8 | 
CN1CCN(CCCNc2nc3ccc(Oc4ccc(NC(=O)Nc5cc(C(F)(F)F)ccc5F)cc4)cc3[nH]2)CC1 |  | 23.1 µM (active)
CS(=O)(=O)CCNCc1cc(-c2cc3c(Nc4ccc(OCc5cccc(F)c5)c(Cl)c4)ncnc3s2)cs1 | 36.3 | 
Fc1ccc(-c2ncn(C3CCNCC3)c2-c2ccnc(Oc3cccc(C(F)(F)F)c3)n2)cc1 | 0.701 | 
CC1=C(C(=O)Nc2ccc3[nH]ncc3c2)C(c2ccc(F)cc2)NC(=O)N1 (stereo unspecified) | -1.71 | 
COc1cc(C=NNc2ncnc3[nH]ncc23)ccc1O | 36.2 | 
Cc1ccc(Nc2ccnc(Nc3cccc(C(N)=O)c3)n2)cc1O | 2.39 | 
CCCNc1cccc(-n2ncc3c(NN=Cc4ccncc4)ncnc32)c1 | 21.5 | 
O=C(O)c1ccc(Oc2nccc(-c3c(-c4ccc(F)cc4)ncn3C3CCNCC3)n2)cc1 | 36 | 
Nc1nonc1-c1nc2cnccc2n1C1CC1 | 21.9 | 
Cc1cc(O)cc(C)c1C=Cc1cncc(-c2nn[nH]n2)c1 | 35.1 | 
CN(C)CCOc1ccc(-c2cc(-c3ccc4c(c3)CCC4=NO)c(-c3ccncc3)o2)cc1 | 0.341 | 
NC(=O)c1cc(-c2ccc(F)cc2)cc(-c2ccncc2)c1N | 10.4 | 
c1ccc(COc2ccc(Nc3ncnc4ccc(-c5ccco5)cc34)cc2)cc1 | 22.2 | 
O=C(Nc1n[nH]c2nc(-c3ccc(O)cc3)c(Br)cc12)C1CC1 | 51.9 | 
